# Data reported in PubChem BioAssay AID463173 (ICCB-Longwood Screening Facility, Harvard Medical School, 2010).
# The whole screen tested about 52,000 compounds, of which about 4,300 (8.3%) were called active. Cut-off read from the data, not from the text of the source: active = survival mostly below about 52% (no sharp cut-off); inactive = mostly above about 56%. What follows is part of a selection rich in actives, with near analogues and random picks from the rest.
# Test system: DeltatarO mutant
# Assay: growth inhibition of S. aureus wild type versus tarO mutant, primary screen, teichoic acid synthesis inhibitors, RN4220, OD600 (AID 463173)
# Details: OD600, 18 h, hits give low values, screened at 18.75 µg/mL (by protocol)
row,SMILES,survival
1,Cc1cc(OCCn2c(C3CC(=O)N(Cc4ccc(F)cc4)C3)nc3ccccc32)ccc1Cl (stereo not given),1% (active)
2,Cc1cccc(NC(=O)NCCOCCn2c(=O)oc3ccccc32)c1C,99% (inactive)
3,CC(C)Oc1ccc(C2CC(=O)N(C)C2=O)cc1 (stereo not given),82% (inactive)
4,CC1CN(C(=O)CCC(=O)NCc2cccc(Cl)c2)c2ccccc2S1 (stereo not given),100% (inactive)
5,COc1ccc(C(=O)NCCn2cc(SC(C)c3ccccc3)c3ccccc32)cc1OC (stereo not given),61% (inactive)
6,Cc1cc(Br)ccc1NC(=O)c1coc(=O)c2ccccc12,90% (inactive)
7,O=C(CCCN1C(=O)c2cccnc2Oc2ccc(Cl)cc21)NCc1ccc(F)cc1,90% (inactive)
8,O=C(Nc1ccc(Cl)cc1)N1CCC(c2ccccc2)C1 (stereo not given),67% (inactive)
9,CC(C)Oc1cccc(C(=O)Nc2ccc3oc(-c4cccc(Cl)c4)nc3c2)c1,28% (active)
10,CCC(=O)N1c2ccccc2CC1C(=O)NCCc1ccc(C)cc1 (stereo not given),75% (inactive)
11,CC(=O)c1ccc(NC(=O)c2noc3c2CSc2ccccc2-3)cc1,54% (inactive)
12,COc1ccc(Nc2cc(C(=O)NCc3ccccc3OC)c3ccccc3n2)cc1,-5% (active)
13,CCc1ccc(S(=O)(=O)c2nnn3c2nc(Nc2cc(OC)cc(OC)c2)c2cc(Cl)ccc23)cc1,102% (inactive)
14,CCCNC(=O)c1ccc(Cn2c(=O)c3cccn3c3cccnc32)cc1,52% (inactive)
15,COc1ccc(Oc2ncnc3c2oc2ccccc23)cc1,55% (inactive)
16,COc1ccc(CCNC(=O)CCCn2c(SCC(N)=O)nc3cc4c(cc3c2=O)OCO4)cc1OC,72% (inactive)
17,Cc1ccc(N2CC(c3nnc(Cc4ccc(Cl)cc4)o3)CC2=O)cc1 (stereo not given),48% (inactive)
18,COc1cc(-c2noc(-c3ccc(NCc4ccccc4)c([N+](=O)[O-])c3)n2)cc(OC)c1OC,79% (inactive)
19,CCCNC(=O)N1CCc2cc(OC)c(OC)cc2C1c1cc2cc3c(cc2[nH]c1=O)OCO3 (stereo not given),91% (inactive)
20,N#CCN(CC#N)C(=O)Cc1cccs1,102% (inactive)
21,CC(NC(=O)C1CCN(C(=O)N2CCOc3ccc(Cl)cc32)CC1)c1ccccc1 (stereo not given),50% (inactive)
22,C=CCSc1nsc(N)n1,75% (inactive)
23,COc1ccc(N(Cc2cc3cccc(C)c3[nH]c2=O)C(=O)c2cccc(Cl)c2)cc1,67% (inactive)
24,Cc1ccc(C)c(NC(=O)CN2CCN(C3CCCCC3)C(=O)C2=O)c1,94% (inactive)
25,O=C(O)c1cc2nc3c(c(C(F)(F)F)n2n1)CCC3,89% (inactive)
26,CCSc1nc2ccccc2c(OCc2ccc(Cl)cc2)c1C(=O)OC,98% (inactive)
27,Cc1oc2c(c(C)cc3oc(=O)c(CC(=O)NCc4ccc(F)cc4)c(C)c32)c1C,89% (inactive)
28,Cc1ccc(C)c(N2CCN(C(=O)C3CCCN(Cc4nc(-c5cccc(Cl)c5)oc4C)C3)CC2)c1 (stereo not given),78% (inactive)

row,SMILES,survival
1,O=S(=O)(Nc1ccc(C(F)(F)F)cc1)c1ccc2c(c1)OCCO2,69% (inactive)
2,COc1cccc(CN2C(=O)C3(SCC(=O)N3c3ccc(C)c(Cl)c3)c3ccccc32)c1 (stereo not given),52% (active)
3,CCCCOC(=O)c1ccc(NC(=O)c2cc3c(=O)n4cccc(C)c4nc3s2)cc1,66% (inactive)
4,COc1ccc(-c2nc(C)c(CCNS(=O)(=O)c3cc(C)c(C)cc3C)s2)cc1,72% (inactive)
5,COc1ccc(Br)cc1CNC(=O)CN1C(=O)CCCc2ccccc21,80% (inactive)
6,CN(C)CCCNc1cn[nH]c(=O)c1Cl,93% (inactive)
7,CCN(c1ccccc1)C(CNS(=O)(=O)c1ccccc1)c1ccccc1 (stereo not given),71% (inactive)
8,Cc1cc(C)c2nc(NC(=O)c3ccc(S(=O)(=O)N4CCCC4)cc3)sc2c1,102% (inactive)
9,COCCCNC(=O)c1oc2c(c1C)-c1nn(Cc3ccccc3Cl)cc1CC2,66% (inactive)
10,CC(C)c1ccc(NC(=O)Cn2c(=O)n(CCc3ccccc3)c(=O)c3ccccc32)cc1,82% (inactive)
11,O=C(Cn1ncc2c3ccccc3n(Cc3ccccc3)c2c1=O)NCc1ccccc1,93% (inactive)
12,COc1ccccc1N1CCN(c2nc3ccc(C(=O)c4ccccc4)cc3n3c(C)nnc23)CC1,46% (active)
13,Cc1cccc(Cn2c(CN3CCCC(C)C3)nc3c2c(=O)n(C)c(=O)n3C)c1 (stereo not given),73% (inactive)
14,COc1ccccc1NC(=O)C1=C(C)Nc2c(C(=O)Nc3cccc(C)c3)cnn2C1c1ccccc1Cl (stereo not given),-5% (active)
15,O=C(NCCc1ccc(Cl)cc1)c1ccc2c(c1)N(Cc1ccccc1F)C(=O)c1ccccc1S2(=O)=O,79% (inactive)
16,COC(=O)c1ccccc1NC(=O)C1=C(C)C(=O)OC12CCCCCC2,84% (inactive)
17,CCS(=O)(=O)N1CC(=O)N(c2cc(C)cc(C)c2)C(C)(C(=O)NC2CCCCC2)C1 (stereo not given),92% (inactive)
18,CCN(CC)S(=O)(=O)c1ccc(-n2cnnn2)c(C)c1,111% (inactive)
19,CN(C)C(=O)c1c(NC(=O)c2ccccc2F)sc2c1CCCC2,76% (inactive)
20,CCc1ccc2c(c1)C1(NN=C(c3ccccc3)S1)C(=O)N2 (stereo not given),0% (active)
21,O=C(CSc1nc2c([nH]c3ccccc32)c(=O)n1-c1cccc(Cl)c1)c1ccccc1,47% (active)
22,COc1ccc(OC)c(NC(=O)CSC2=Nc3ccccc3C3=NC(CCC(=O)NCc4ccccc4)C(=O)N23)c1 (stereo not given),0% (active)
23,Cc1ccc(C(=O)N2CCCn3c2nc2ccccc23)cc1,70% (inactive)
24,CC1CCN(S(=O)(=O)c2ccc3c(ccc(=O)n3CC(=O)NCc3ccc(Cl)cc3)c2)CC1,75% (inactive)
25,COc1cc(OC)cc(-c2cc3nc(-c4ccccc4)cc(N4CCN(c5ccccc5)CC4)n3n2)c1,101% (inactive)
26,COc1ccccc1NC(=O)CSc1nc(-c2cccc(Cl)c2)nc2c1Cc1c(CO)cnc(C)c1O2,87% (inactive)
27,CCOC(=O)C1=C(CN2CCN(c3ccccc3OC)CC2)NC(=O)NC1c1ccccc1 (stereo not given),70% (inactive)
